Results: the supplement of paper PMC3724861
The entries come from a sample that favours hits as a whole. No count for the full screen is at hand.

Test system: T1, Caupolican (Caup) homeodomain DNA-binding domain
T1 sequence: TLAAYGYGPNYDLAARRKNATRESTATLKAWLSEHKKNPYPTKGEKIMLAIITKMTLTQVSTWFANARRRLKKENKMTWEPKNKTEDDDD
Assay: PBM E-score (8-mer, recovered from the published 9-mer minima) (E-score (dimensionless, -0.5 to 0.5)); Drosophila protein; higher = stronger relative binding preference, active = 0.31 or more
Description: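 Protein binding microarray (PBM): in vitro transcribed/translated Caupolican (Caup) homeodomain DNA-binding domain (residues 214-303) applied at 100 nM to a universal 8-mer PBM array (Agilent AMADID 015681). The 8-mer enrichment score (E-score, range -0.5 to 0.5) was computed, and each 9-mer score is the minimum E-score of its two constituent 8-mers. The E-score is the same for a 9-mer and its reverse complement; 0.31 is the stated binding threshold.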

PBM E-score, inactive:
GAGCGGCA -0.199, AACGTGTG 0.111, AACCACAC 0.0803, AGAAGAGG -0.176, ATTGAAAA 0.0968, CCCACAGG -0.142, AAGTTACC 0.148, CATGAACG 0.0839, ACACGACC 0.215, ACGTGTGG 0.0393, ATGTAAGG 0.303, CCATACAC 0.105, AACACGGC 0.166, AGGTTGTG 0.133, ATCTTGTC 0.308, AGCTCAAT -0.0704, ACCTGTAT 0.222, AGACATCG 0.0873, ACCGGCGA -0.156, CTACAAGC 0.29, CAAATGTC 0.141, AAGGGGTG -0.101, AAGCACCG -0.0685, AGCAAGAC 0.0516, ACTGCGAA -0.0547, GCCACGTA -0.0264, CGCAGGAC -0.0855, ATGCCGGC -0.134, AATACTCG 0.138, CTCAGCGA -0.115, AGATTAGG 0.00061, GCCTTGCA -0.0717, GCATAATA 0.169, TCATCACA 0.14, CTGTATCA 0.15, CACAAGTG 0.111, CCCTTTCA -0.126, AGCGTCGA 0.017, CTTTTCGC -0.012, AGCTGTAA 0.166, ACCAATCC -0.0418, CCATGATC 0.0355, CACCCACG -0.151, AAGACTGC -0.0769, ATAGACTA 0.115, CAAGTTCA 0.0645, ATGGCGTA 0.002, GCCCGTCC -0.243, AACCCGCG -0.0635, ATAGGCCC -0.176

PBM E-score, active:
TGTAGTAA 0.376, ATGTATCC 0.332, ATACAAGA 0.322, ATGTACAA 0.453, CATGTAAA 0.421, ACATGTAC ≥ 0.48, GTGTAACA 0.397, AGTACAAG 0.416, GAACATGA 0.421, TGATGTAA 0.36, CTATTACA 0.346, AGGTTGTA ≥ 0.333, CATGTTCC 0.409
